Hit rate of the full screen: of about 350,000 compounds, about 31,000 (8.9%) were called active. Roughly 15% stayed inconclusive and do not appear here. The call rests on the fitted dose curve; in most records, active means well fitted inhibition curve with a large enough effect; inconclusive means small, poorly fitted or top-dose-only effect; inactive means no such curve, though single readings can be large or run the other way. Shown is part of a subset that was picked to be rich in actives.
Each compound was assayed against Histone-lysine N-methyltransferase EHMT2 (Homo sapiens) (UniProt Q96KQ7) (assay: qHTS Assay for Inhibitors of Histone Lysine Methyltransferase G9a). Details: G9a H3K9 monomethylation, AlphaScreen, 2 h; series mostly up to 59 µM.
Chain of Histone-lysine N-methyltransferase EHMT2 (Homo sapiens) (Q96KQ7 913-1193 limits assumed): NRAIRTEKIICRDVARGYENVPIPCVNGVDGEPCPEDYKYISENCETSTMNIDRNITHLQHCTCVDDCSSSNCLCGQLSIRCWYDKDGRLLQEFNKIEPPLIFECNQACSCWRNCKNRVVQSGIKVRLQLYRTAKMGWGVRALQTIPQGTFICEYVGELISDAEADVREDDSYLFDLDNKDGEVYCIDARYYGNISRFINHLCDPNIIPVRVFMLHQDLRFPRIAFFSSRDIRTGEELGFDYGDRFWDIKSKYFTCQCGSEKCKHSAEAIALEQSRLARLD
Summary of the method: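 Step 1: enzyme (final 20 nM) with compound, 15 min RT. Step 2: substrate peptide 500 nM and SAM 20 uM, 2 h RT. Step 3: anti-H3K9me1 antibody and AlphaScreen beads, 10 min, then plate read.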
Further: nearly all actives have a fitted effect of over 75% in size.
On the % scale 0 is the no-effect control and ±100 the full control effect; potency means the concentration at half of the fitted maximal effect.

Potency, inactive:
COc1ccc(Cl)cc1S(=O)(=O)N1CCC(O)(c2ccc(Cl)cc2)CC1, CCN(CC)S(=O)(=O)c1ccc(N2CCOCC2)c(NC(=O)C2COc3ccccc3O2)c1 (stereo unspecified), CCn1cc(C(=O)N2CCN(c3cc(C)ccc3C)CC2)c(=O)c2cc(S(=O)(=O)N(C)C3CCCCC3)ccc21, N#Cc1c(N)n(CCOC(=O)c2ccc(Cl)cc2)c2nc3ccccc3nc12, COc1ccccc1C(=O)NC(=O)COC(=O)C1CC1, CCOc1ccc(N=Cc2c(O)n(-c3cccc(C)n3)c(=O)c3ccccc23)cc1, O=C(COC(=O)c1ccc([N+](=O)[O-])cc1Cl)NC(=O)c1ccccc1, O=C(c1ccc(F)cc1)N1CCCC(c2nc(-c3cccs3)no2)C1 (stereo unspecified), CC(C)Nc1nnc(SCC(=O)/C=C2\N(C)c3ccccc3C2(C)C)s1, CC1CCCCC12NC(=O)N(CC(=O)OCC(=O)NCc1ccc(F)cc1)C2=O (stereo unspecified), O=C1c2ccccc2C(=O)N1c1cccc2ccccc12, O=C(CCS(=O)(=O)c1cc(Br)cc2c1N(C(=O)C1CC1)CC2)Nc1ccc(Br)cc1F, CCOc1ccc(NC(=O)C(CC(C)C)N2Cc3ccccc3C2=O)cc1 (stereo unspecified), Cc1cccc(C(=O)OCC(=O)Nc2sc3c(c2C#N)CCC3)c1, Cc1cccc(N2CCN(C(=O)COCc3cc(-c4ccc5c(c4)OCO5)on3)CC2)c1C, Cc1c(CNC(C)c2ccccc2)c(C(=O)O)c(C)n1Cc1c(F)cccc1Cl (stereo unspecified), COc1ccccc1-c1cc(C(F)(F)F)nc(S(=O)(=O)CCCC(=O)Nc2ccc(F)cc2F)n1, CC(=O)Nc1ccc2nc(SCCOc3cc(C)cc(C)c3)sc2c1, CCOC(=O)C1CCN(C(=O)C2CCCN(S(=O)(=O)c3ccc(OC)c(Cl)c3)C2)CC1 (stereo unspecified), O=C(NCCc1csc(-c2ccc(C(F)(F)F)cc2)n1)C(=O)Nc1ccc(F)c(Cl)c1, COc1ccc(OC)c(NC(=O)CN2CCCN(Cc3cc(C)ccc3C)S2(=O)=O)c1, CSc1ccc(C2C(C(=O)Nc3ccccc3)=C(C)Nc3nc4ccccc4n32)cc1 (stereo unspecified), CCOC(=O)CSc1ncc(-c2cccc(Cl)c2)cn1, Cc1ccc(NC(=O)Cn2c(=O)n(-c3ccccc3)c(=O)c3c4c(sc32)CCCC4)cc1, Cc1ccc(CC2CC(=O)N(c3ccc4c(c3)OCCO4)C2=O)cc1 (stereo unspecified), COc1ccc(NC(=O)CCN2CCN(CCO)CC2)cc1, CC(=O)c1ccc(N2CCN(C(=O)c3ccc(Cl)c(S(=O)(=O)NC4CC4)c3)CC2)c(F)c1, CCCCn1c(N)c(N(CCC(C)C)C(=O)COC(=O)c2ccc(CC)cc2)c(=O)[nH]c1=O, COc1cccc(-c2n[nH]c3c2C(c2cccc(O)c2)N(C)C3=O)c1 (stereo unspecified), CC1=C(C(=O)OCC2CCCCC2)C(c2c(F)cccc2Cl)CC(=O)N1 (stereo unspecified), Cc1ccc(C(=O)Nc2ccc(OCc3cc(=O)n4c(C)csc4n3)cc2)cc1, N#Cc1c(-c2ccccc2)c(-c2ccccc2)n[nH]c1=O, Cc1cc(Cl)c2oc(C(=O)NC(C)c3ccncn3)c(C)c2c1 (stereo unspecified), Cc1ccc(NC(=S)NCCc2ccc(Cl)cc2)c(C)c1, COC(=O)c1ccccc1NC(=O)CSc1ccccn1, Cc1ccc(NC(=O)CSc2nc3c(c(=O)[nH]2)CN(Cc2ccc4c(c2)OCO4)CC3)cc1C, COc1ccccc1-n1ccnc(SCC(=O)NC2CCCCC2)c1=O, S=C(NCCc1ccccc1)NCC1CCCO1 (stereo unspecified), C=CCOC(=O)C1=C(C)NC(C)=C(C(=O)OCC=C)C1c1cccs1, COc1ccc(CCNC(=O)c2nn(C)c3c2CSc2ccccc2-3)cc1OC, CCSc1nc2sc3c(c2c(=O)[nH]1)CC(C)(C)OC3, CSc1ccccc1NC(=O)C(C)N1C(=O)c2ccccc2S1(=O)=O (stereo unspecified), O=C(N/N=C/c1cc([N+](=O)[O-])ccc1O)/C(=C\c1cccs1)NC(=O)c1ccccc1, Cc1ccc(F)cc1S(=O)(=O)Nc1cccc(C(=O)N2CCCC(C(N)=O)C2)c1 (stereo unspecified), CCCN(C(=O)Cn1ncc2c([nH]c3ccc(C)cc32)c1=O)c1ccccc1C, COc1ccc(Cn2c(=O)n(-c3ccccc3C)c(=O)c3c4c(sc32)CN(C(C)=O)CC4)cc1, C[C@H](NC(=O)OC(C)(C)C)c1nnc(SCC(N)=O)o1, CCC(=O)N1CCc2cc(Br)cc(S(=O)(=O)CCC(=O)N3CCN(c4ccc(F)cc4)CC3)c21, CN(c1ccccc1)S(=O)(=O)c1ccc(C(=O)NCCc2ccccc2)cc1, Cc1nn(C(C)C(=O)NCCc2ccccc2)c(=O)c2c1sc1ccccc12 (stereo unspecified), O=C(NCc1ccc(Cl)cc1)c1ccc2c(c1)nnn2C1CCCC1, CCCCn1c(SCC(=O)NCCc2ccc(OC)c(OC)c2)nc2c1c(=O)n(C)c(=O)n2C, COc1cc(OC)c(C(=O)Nc2ccccc2-c2ccccc2)cc1OC, COC(=O)CN1C(=O)CSc2ccc(S(=O)(=O)Nc3cc(C)ccc3C)cc21, CCOC(=O)N1CCN(S(=O)(=O)c2cc(Br)cc3c2N(C(=O)C2CC2)CC3)CC1, CCOCCCNC(=O)c1cn(CC)c2ccc(S(=O)(=O)N3CCc4ccccc4C3)cc2c1=O, COc1ccc(CNC(=O)COC(=O)CCS(=O)(=O)c2ccc(C)cc2)cc1OC, CCC(=O)N1CCc2cc(Br)cc(S(=O)(=O)Nc3ccc(C)cc3C)c21, CCOc1ccccc1NC(=O)CN1CCCN(Cc2cccc(Cl)c2)S1(=O)=O, Oc1cccc(/C=N/Nc2ccc(Cl)nn2)c1O, Nc1ncc(S(=O)(=O)Nc2ccc(OC(F)(F)F)cc2)cn1, COc1ccc(C2c3c(oc4ccccc4c3=O)C(=O)N2Cc2ccc3c(c2)OCO3)cc1 (stereo unspecified)

Potency, active:
Cc1cccc(-c2nc3ccc(C(=O)NCCN4CCN(C)CC4)cc3nc2-c2cccc(C)c2)c1 70.8 µM, COC(=O)c1cc(C)sc1NC(=O)CC1Nc2ccccc2NC1=O (stereo unspecified) 50.1 µM, O=c1cc(CO)oc(C(Nc2cccc(C(F)(F)F)c2)c2ccccn2)c1O (stereo unspecified) 1.26 µM, CCOc1ccc(NC(=O)c2c(NC(=O)Cc3ccccc3)sc3c2CCC(C)C3)cc1 (stereo unspecified) 2 µM, S=C(NCCCc1cnc[nH]1)NCCCN(Cc1ccc(Cl)c(Cl)c1)c1ccc(Br)cn1 25.1 µM, COC(=O)c1sc2[nH]c(=S)n(N)c(=O)c2c1C 7.94 µM, COc1ccc(Cl)cc1NC(=O)CN(C)Cc1ccc(OC)c(OC)c1 4.47 µM, CCOC(=O)N1CCN(C(=O)C(=O)Nc2sc3c(c2C#N)CC(C)(C)OC3)CC1 12.6 µM, Cc1ccc(-n2c(N)c(C(=O)N3CCOCC3)sc2=S)c(C)c1 7.94 µM, CCCC(=O)N1CCc2[nH]c3ccccc3c2C1 39.8 µM, COc1ccc(/C=C2/SC(=O)N(CCCCCC(=O)Nc3ccccc3C(=O)O)C2=S)cc1 35.5 µM, Cn1cccc1C(=O)N1CCc2ccccc2C1 2 µM, Cc1nnc(SCC(=O)Nc2ccc(S(=O)(=O)Nc3ccc(Cl)nn3)cc2)s1 79.4 µM, O=C1c2ccccc2C(Nc2ccc3c(c2)OCCO3)N1Cc1ccco1 (stereo unspecified) 39.8 µM, CCOc1ccc(N/C(N)=N/c2nc(C)c(C)c(=O)[nH]2)cc1 50.1 µM, CCOC(=O)c1c(NC(=O)COc2cc(C)ccc2C(C)C)sc(C)c1C 1.78 µM, C=C(C)C1CC=C(C)/C(=N\NC(=O)CNc2ccccc2OC)C1 (stereo unspecified) 35.5 µM

activity, negative = inhibition, inactive:
C=CCn1c(CCc2ccc(OC(C)C)cc2)n[nH]c1=S 9.89% [at 102 µM], CCOc1ccc(C(=O)CCC(=O)Nc2ccncc2)cc1 -14% [at 12.7 µM], COc1cc(OC)cc(C(=O)OCC(=O)Nc2ccc(F)cc2F)c1 -3.36% [at 102 µM], CC1CC1C(=O)OCC(=O)Nc1cccc(F)c1 (stereo unspecified) 17.7% [at 2.33 µM], O=C(Cc1ccc(-n2c(=O)[nH]c3ccccc3c2=O)cc1)N1CCN(c2cccc(Cl)c2)CC1 -10.6% [at 12.7 µM], COc1ccc(OCC(O)CNC(=O)Nc2ccc(Cl)cc2)cc1 (stereo unspecified) -15.8% [at 102 µM], COc1ccc(Cl)cc1NC(=O)COc1ccc2c(c1)OCO2 6.56% [at 12.7 µM], COc1cccc(N2CCN(CC(=O)Nc3ccnn3C3CCCC3)CC2)c1 3.38% [at 12.7 µM], O=C(NCc1ccco1)C1(c2ccc(Cl)cc2)CCCC1 -2.12% [at 102 µM], Cc1cc(SCC(=O)c2ccccc2)nc(SCC(=O)c2ccccc2)n1 52.4% [at 102 µM], CCn1c(Cc2ccc(OC)cc2)nnc1SCC(=O)Nc1ccc(N2CCOCC2)cc1 6.79% [at 102 µM], COc1ccc(C(=O)NC2=NCCS2)c(OC)c1 5.43% [at 12.7 µM], CCCn1c(N)c(N(CCOC)C(=O)C2CCCC2)c(=O)[nH]c1=O 15% [at 2.33 µM], O=C(COC(=O)c1ccc2ncsc2c1)Nc1ccc(Cl)cc1 -43.9% [at 12.7 µM], O=C(NCCc1ccc(F)cc1)c1ccc2nccnc2c1 -12.4% [at 12.7 µM], Cc1ccccc1-c1cc(C(=O)NCC2CC2)n(CC2CC(c3cccnc3)=NO2)n1 (stereo unspecified) -3.05% [at 0.501 µM], CCN(CC(=O)Nc1cc(Cl)ccc1C)C(=O)CSCc1ccc(C)cc1 -2.36% [at 2.33 µM]
